Reference: PubChem BioAssay AID2763 (National Center for Advancing Translational Sciences (NCATS), 2010)
Results filed as inconclusive are left out. Unmarked numbers belong to inactive results. The source made the active and inactive calls. The call rests on the fitted dose curve; in most records, active means well fitted inhibition curve with a large enough effect; inconclusive means small, poorly fitted or top-dose-only effect, or effect the other way; inactive means no such curve, though single readings can be large or run the other way.

Test: Concentration response confirmation VP16 counterscreen for inhibitors of ROR gamma transcriptional activity; further: nearly all actives have a fitted effect of over 70% in size
Settings: Drosophila S2 Gal4-VP16 UAS-luciferase, luminescence, 20 h; series mostly up to 46.1 µM; activity change, negative = inhibition: at the top concentration
Method in brief: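 Luciferase counterscreen: UAS-driven Photinus reporter in S2 cells expressing copper-inducible Gal4-VP16 fusion, 600 cells/well. Induced with copper sulfate (700 uM final) 1 hr after compound, incubated 20 hr at ambient temperature before luminescence detection.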
On the % scale 0 is the no-effect control and ±100 the full control effect; potency means the concentration at half of the fitted maximal effect.

| SMILES | Potency | activity change, negative = inhibition |
| --- | --- | --- |
| Cc1ccc2nc(-c3ccc(NC(=O)COC(=O)c4ccc([N+](=O)[O-])o4)cc3)sc2c1 | 3.53 µM (active) | – |
| Oc1ccccc1-c1cc(-c2ccc3c(c2)OCCO3)n[nH]1 | 19.9 µM (active) | – |
| COc1ccc(CNS(=O)(=O)c2ccc3c(c2)CCN3C(=O)C2CC2)cc1 | – | -5.25% |
| CCOc1cccc(-c2cc(-c3n[nH]c(=S)n3CC)c3ccccc3n2)c1 | – | -3.87% |
| COC(=O)Cn1c(CN2CCN(c3ccc(F)cc3)CC2)nc2c1c(=O)n(C)c(=O)n2C | 3.15 µM (active) | – |
| CCNC(=O)CCc1nc(-c2ccc(C(C)(C)C)cc2)no1 | 4.45 µM (active) | – |
| Cc1ccc(S(=O)(=O)NCc2ccncc2)c(C)c1C | 3.97 µM (active) | – |
| O=C(CSc1n[nH]c(=O)n1-c1ccc2c(c1)OCCO2)Nc1ccccc1 | – | 6.27% |
| Cc1cc(NCc2ccccn2)n2ncc(-c3ccc(Cl)cc3)c2n1 | 0.996 µM (active) | – |
| CN1CCN(C(=O)CCN2C(=O)/C(=C\c3ccccc3F)SC2=S)CC1 | – | 0.859% |
| Cn1c(=O)c2c(nc(NCc3ccco3)n2Cc2ccccc2Cl)n(C)c1=O | 3.97 µM (active) | – |
| CN(Cc1nc2ccccc2c(=O)[nH]1)Cc1nc2ccsc2c(=O)[nH]1 | 4.99 µM (active) | – |
| COc1ccc2oc(=O)c(C(=O)Nc3ccccc3C)cc2c1 | 7.91 µM (active) | – |
| COc1ccc2[nH]c(C)c(CCN(Cc3cccs3)C(=S)Nc3ccccc3OC)c2c1 | – | 37.2% |
| COc1ccc(C(=O)/C=C/c2ccc(OC)cc2OC)c(O)c1 | – | 20.2% |
| CCOC(=O)Cn1c(CN2CCc3ccccc3C2)nc2c1c(=O)n(C)c(=O)n2C | 3.15 µM (active) | – |
| Cc1cccc(NC(=O)c2cc3ccccc3o2)c1 | 25 µM (active) | – |
| Cc1cc(C)c(S(=O)(=O)NCCn2ccc3ccccc32)c(C)c1 | – | -83.6% |
